Experimental findings from a collection of fitness landscapes (doi:10.1016/j.celrep.2020.107928) are described below.

B1: Caulobacter ParB omega fusion; a variant is named by its letters at X, in order, B8GW30 (parent)
chain: MESVVVGEPGMSEGRRGLGRGLSALLGEVDAAPAQAPGEQLGGSREAPIEILQRNPDQPRRTFREEDLEDLSNSIREKGVLQPILVRPSPDTAGEYQIVAGERAWRAAQRAGLKTVPIMVRELDDLAVLEIGIIENVQRADLNVLEEALSYKVLMEKFERTQENIAQTIGKSXSHVANXMRLLXLPDEVQSYLVSGELTAXHARAIAAAADPVALAKQIIEGGLSVRETEALARKAPNLSAGKSKGGRPPRVKDTDTQALESDLSSVLGLDVSIDHRGSTGTLTITYATLEQLDDLCNRLTRGI

The full ranking holds about 81,000 sequences; the median of “one-hybrid fitness for binding parS DNA” is about -0.17, and the highest 2% start at about 0.51. The list comes from a sample in which the highest values are over-represented; it also holds similar and randomly drawn sequences.

This experiment covers variants of B1. As to the kind of experiment: one-hybrid fitness for binding parS DNA (scaled: cognate 1, non-cognate 0); higher = stronger binding. The settings on record: with parS DNA site. In a few lines: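 Selection: bacterial one-hybrid in E. coli USO, HIS3 reporter with the site 19 bp from the promoter, 48 hours at 37°C on M9-minus-histidine plus 0.1 mM IPTG and 5 mM 3-AT. Libraries were Caulobacter ParB with four randomised specificity codons, sequenced on Illumina before and after selection. Fitness is the rescaled log change in variant-to-wild-type read ratio, anchored to the cognate and non-cognate sites.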
Turning to HGTM, the “one-hybrid fitness for binding parS DNA” value was at most 0.2.
Regarding RYRV, the “one-hybrid fitness for binding parS DNA” value was at most 0.2.
The result for SHLR reads at most 0.2; that for VPHG, at most 0.2; that for KAVS, at most 0.2.
Regarding RYPS, the “one-hybrid fitness for binding parS DNA” value came out at 0.635.
With RYWH the figure was at most 0.2; with RYLS, 0.986; with RYIC, 0.757.
With RYPD, the “one-hybrid fitness for binding parS DNA” value was at most 0.2.
On to RYWN, for which the “one-hybrid fitness for binding parS DNA” value amounted to 0.422.
For RYWS, the “one-hybrid fitness for binding parS DNA” value is 0.99.
The result for RYLH reads at most 0.2; that for RYLD, 0.206; that for RYIY, 0.352.
Consider RYPC, for which the “one-hybrid fitness for binding parS DNA” value stood at 0.477.
With RYPP the figure was at most 0.2; with PNPL, at most 0.2.
For the variant SDTR, the “one-hybrid fitness for binding parS DNA” value is at most 0.2.
As to MCER, the “one-hybrid fitness for binding parS DNA” value was at most 0.2.
With YVVN the figure was at most 0.2.
Take HTHM: the “one-hybrid fitness for binding parS DNA” value is at most 0.2.
The result for APRT reads at most 0.2; that for VFSS, at most 0.2.
As for NMCG, the “one-hybrid fitness for binding parS DNA” value is at most 0.2.
The result for TSPA reads at most 0.2; that for VQAC, at most 0.2.
As for NLYH, the “one-hybrid fitness for binding parS DNA” value is at most 0.2.
With RYPT the figure was 0.403; with RYIF, at most 0.2; with RYIT, 0.628.
The result for VSVG reads at most 0.2; that for ATKL, at most 0.2.
For LWCV, the “one-hybrid fitness for binding parS DNA” value was at most 0.2.
Take TMIC: the “one-hybrid fitness for binding parS DNA” value is at most 0.2.
With RQNA the figure was 0.613; with RQDA, 0.546.
As to GTRS, the “one-hybrid fitness for binding parS DNA” value is at most 0.2.
The result for WREM reads at most 0.2.
With KDAT the figure was at most 0.2; with KNTT, at most 0.2; with RWKC, 0.896.
RWKK: the “one-hybrid fitness for binding parS DNA” value was at most 0.2.
For the variant RWVM, the “one-hybrid fitness for binding parS DNA” value turned out to be 0.27.
For the variant RWVC, the “one-hybrid fitness for binding parS DNA” value came out at 0.544.
The result for RWVD reads at most 0.2.
The result for RWKF reads 0.288; that for LFFG, at most 0.2; that for RIFC, 0.96.
With RIAK the figure was at most 0.2.
For the variant RIAF, the “one-hybrid fitness for binding parS DNA” value came to 0.213.
With RIAC the figure was 0.973; with RIFH, 0.213; with RIFN, 0.438.
HAMK: the “one-hybrid fitness for binding parS DNA” value is at most 0.2.
The result for NSMR reads at most 0.2; that for HTHL, at most 0.2; that for RWMS, 0.788.
With RWMT, the “one-hybrid fitness for binding parS DNA” value amounted to 0.556.
For RWMG, the “one-hybrid fitness for binding parS DNA” value turned out to be 0.671.
With RWMQ the figure was at most 0.2; with RWMN, 0.211; with RWMD, at most 0.2.
The result for RWMH reads at most 0.2.
The result for RWMP reads at most 0.2; that for RWMM, at most 0.2.
For RWMC, the “one-hybrid fitness for binding parS DNA” value is 0.628.
The result for RWMK reads at most 0.2; that for RWMR, at most 0.2.
With FGNS the figure was at most 0.2; with ACYG, at most 0.2; with CHPN, at most 0.2.
The result for SMHF reads at most 0.2; that for RWKN, 0.421; that for RWKG, 0.901.
RWVG: the “one-hybrid fitness for binding parS DNA” value was found to be 0.584.
The result for RWVK reads at most 0.2.
On to RWKD, for which the “one-hybrid fitness for binding parS DNA” value was at most 0.2.
With RWVR the figure was at most 0.2.
On to DTHI, for which the “one-hybrid fitness for binding parS DNA” value was at most 0.2.
In the case of EYGF, the “one-hybrid fitness for binding parS DNA” value is at most 0.2.
The result for AERY reads at most 0.2; that for KENP, at most 0.2.
FRDG: the “one-hybrid fitness for binding parS DNA” value was at most 0.2.
The result for HAQD reads at most 0.2; that for RGTS, 0.863; that for RGTC, 0.695.
The result for RGTK reads at most 0.2; that for RGTF, at most 0.2.
For RGTP, the “one-hybrid fitness for binding parS DNA” value is at most 0.2.
RGTR: the “one-hybrid fitness for binding parS DNA” value is at most 0.2.
With RGTG the figure was 0.78.
With RGTH the figure was at most 0.2; with RGTN, 0.25; with RGTT, 0.624.
With RGTD the figure was at most 0.2; with RGTM, at most 0.2.
On to TYYF, for which the “one-hybrid fitness for binding parS DNA” value was at most 0.2.
The result for PKPC reads at most 0.2; that for QSEI, at most 0.2.
With CPAM the figure was at most 0.2; with QILY, at most 0.2.
With QADE the figure was at most 0.2; with CSLA, at most 0.2.
Regarding RAKR, the “one-hybrid fitness for binding parS DNA” value was at most 0.2.
With RAKC the figure was 0.91; with RAKM, 0.448; with RAVC, 0.851.
For RAVN, the “one-hybrid fitness for binding parS DNA” value amounted to 0.388.
With RAVP, the “one-hybrid fitness for binding parS DNA” value was at most 0.2.
The result for CAPG reads at most 0.2.
With TVAL the figure was at most 0.2; with SDKW, at most 0.2.
The result for FVSL reads at most 0.2; that for KQRR, at most 0.2.
For the variant IVGT, the “one-hybrid fitness for binding parS DNA” value is at most 0.2.
Take LIKM: the “one-hybrid fitness for binding parS DNA” value was at most 0.2.
With INCG the figure was at most 0.2.
For the variant RTKP, the “one-hybrid fitness for binding parS DNA” value was at most 0.2.
The result for RTVQ reads at most 0.2.
Take RTVK: the “one-hybrid fitness for binding parS DNA” value is at most 0.2.
With RTKQ the figure was at most 0.2.
With RTKT the figure was 0.74.
With RTVT the figure was 0.879; with SPTS, at most 0.2.
As for AAYI, the “one-hybrid fitness for binding parS DNA” value is at most 0.2.
Consider AFVR, for which the “one-hybrid fitness for binding parS DNA” value is at most 0.2.
The result for SQAR reads at most 0.2; that for QSAW, at most 0.2; that for NFVC, at most 0.2.
Regarding DFKC, the “one-hybrid fitness for binding parS DNA” value was at most 0.2.
The result for NFKC reads at most 0.2; that for DFVC, at most 0.2.
As to RFKC, the “one-hybrid fitness for binding parS DNA” value was 0.991.
RFVC: the “one-hybrid fitness for binding parS DNA” value was 0.753.
Consider ARWW, for which the “one-hybrid fitness for binding parS DNA” value was 0.23.
Take ICDS: the “one-hybrid fitness for binding parS DNA” value is at most 0.2.
Take HSSC: the “one-hybrid fitness for binding parS DNA” value is at most 0.2.
With IVSG the figure was 0.263; with STPM, at most 0.2; with SILY, at most 0.2.
As to RTAQ, the “one-hybrid fitness for binding parS DNA” value was at most 0.2.
The result for RTFQ reads 0.26; that for RTFT, 0.911; that for RTAT, 0.918.
The result for RTFM reads 0.334; that for RTAR, at most 0.2.
With EICA the figure was at most 0.2.
Turning to RNHW, the “one-hybrid fitness for binding parS DNA” value is at most 0.2.
Consider GQRT, for which the “one-hybrid fitness for binding parS DNA” value was at most 0.2.
The result for LGMH reads at most 0.2.
Consider QVAS, for which the “one-hybrid fitness for binding parS DNA” value is at most 0.2.
Consider RGFA, for which the “one-hybrid fitness for binding parS DNA” value worked out at 0.215.
The result for RMAA reads 0.59.
